Compound activity as filed in PubChem BioAssay.
Pol kappa inh-1 – DNA polymerase kappa (human) inhibition. purified Pol kappa, fluorescent DNA synthesis assay, 10 min. 400,000 tested, 0.53% active. Potency, µM (titrated, usually from 107 µM), without a hit: at the top dose activity, negative = inhibition, most hits filed as inhibitors. Q9UBT6; further: potency means the concentration at half of the fitted maximal effect; on the % scale 0 is the no-effect control and ±100 the full control effect
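Pol kappa 10 nM + cpd, 15 min RT; start w/ substrate 50 nM final; fluorescence kinetic read, 0 and 10 min. Neg ctrl: buffer, no enzyme.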
POLB inh – inhibitors of human DNA polymerase beta. P06746. Pol beta primer extension/strand displacement, fluorescence kinetic. Potency, µM (titrated, usually from 114 µM), for inactives: at the top dose activity change, negative = inhibition, usual class: inhibitors. 340,000 tested, 1.3% active. AID 485314; further: potency means the concentration at half of the fitted maximal effect; on the % scale 0 is the no-effect control and ±100 the full control effect
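Curves were derived by four-parameter Hill fits of normalized qHTS data. The kinetic fluorescent primer-extension read was taken at 0 and 10 min after 50 nM substrate, following a 15 min room-temperature preincubation of 10 nM enzyme with compounds.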
WRN helicase inh-1 – inhibitors of human WRN helicase | WRN helicase unwinding, fluorescent forked duplex, kinetic | 360,000 tested, 0.46% active | Q14191 | Potency, µM (doses to about 114 µM), inactives show at the highest dose activity change, negative = inhibition, actives largely listed as inhibitors | AID 651768; further: potency means the concentration at half of the fitted maximal effect; on the % scale 0 is the no-effect control and ±100 the full control effect; nearly all actives have a fitted effect of over 55% in size
Target sequence (Q14191 whole entry, looked up): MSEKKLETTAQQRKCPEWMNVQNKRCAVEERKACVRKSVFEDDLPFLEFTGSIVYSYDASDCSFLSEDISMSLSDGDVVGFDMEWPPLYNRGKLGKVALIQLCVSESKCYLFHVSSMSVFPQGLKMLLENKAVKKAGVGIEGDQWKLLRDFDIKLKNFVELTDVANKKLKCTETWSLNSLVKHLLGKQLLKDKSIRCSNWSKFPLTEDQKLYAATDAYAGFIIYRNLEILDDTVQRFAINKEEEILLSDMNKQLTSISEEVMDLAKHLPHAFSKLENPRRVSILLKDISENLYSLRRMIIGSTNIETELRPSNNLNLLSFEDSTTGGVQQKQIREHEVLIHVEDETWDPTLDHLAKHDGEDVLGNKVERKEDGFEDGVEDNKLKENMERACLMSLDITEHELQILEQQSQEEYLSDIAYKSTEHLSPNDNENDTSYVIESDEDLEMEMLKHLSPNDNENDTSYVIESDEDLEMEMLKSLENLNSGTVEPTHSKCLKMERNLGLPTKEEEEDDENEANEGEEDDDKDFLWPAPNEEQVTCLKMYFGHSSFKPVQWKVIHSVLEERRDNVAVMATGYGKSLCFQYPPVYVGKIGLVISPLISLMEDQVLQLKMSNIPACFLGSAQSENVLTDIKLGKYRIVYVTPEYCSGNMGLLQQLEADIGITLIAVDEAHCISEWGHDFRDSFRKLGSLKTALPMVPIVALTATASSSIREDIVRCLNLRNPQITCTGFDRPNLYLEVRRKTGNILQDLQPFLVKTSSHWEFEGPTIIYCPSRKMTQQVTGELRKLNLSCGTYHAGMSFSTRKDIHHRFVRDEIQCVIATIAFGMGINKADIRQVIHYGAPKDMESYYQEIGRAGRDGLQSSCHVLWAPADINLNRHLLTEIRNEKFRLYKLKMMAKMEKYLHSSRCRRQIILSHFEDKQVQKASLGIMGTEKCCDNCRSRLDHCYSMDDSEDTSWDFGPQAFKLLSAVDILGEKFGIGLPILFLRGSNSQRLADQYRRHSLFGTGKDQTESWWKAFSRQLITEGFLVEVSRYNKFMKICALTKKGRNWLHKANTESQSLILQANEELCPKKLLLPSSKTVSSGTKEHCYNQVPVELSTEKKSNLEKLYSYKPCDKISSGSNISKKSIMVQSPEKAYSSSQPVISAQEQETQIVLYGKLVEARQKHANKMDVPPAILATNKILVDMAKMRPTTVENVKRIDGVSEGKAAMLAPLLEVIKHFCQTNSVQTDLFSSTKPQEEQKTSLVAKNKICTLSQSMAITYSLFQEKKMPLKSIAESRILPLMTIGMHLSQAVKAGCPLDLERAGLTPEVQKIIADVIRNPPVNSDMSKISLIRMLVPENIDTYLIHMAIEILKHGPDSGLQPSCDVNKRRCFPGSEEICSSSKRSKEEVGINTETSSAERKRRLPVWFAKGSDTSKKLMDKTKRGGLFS
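Fluorescence dequenching readout, ex 525 nm/em 598 nm, kinetic mode: forked duplex DNA (100 nM final) with adjacent fluorophore and quencher unwound by WRN (20 nM final) with 2 mM ATP. Compound preincubation 15 min, room temperature.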
POLI inh – blocks human DNA polymerase iota activity | Pol iota fluorescent replication assay, 10 min | 390,000 tested, 1% active | Potency, µM (highest dose often 115 µM), for inactives: at the highest dose activity, negative = inhibition, actives largely listed as inhibitors; further: potency means the concentration at half of the fitted maximal effect
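Pol iota at 10 nM preincubated 15 min with compounds at room temperature; reaction started with fluorescent substrate, 50 nM final. Fluorescence read kinetically at 0 and 10 min; buffer-only wells as negative control.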
Pol eta inh-1 – blocks human DNA polymerase eta activity. Q9Y253. Potency, µM (doses to about 114 µM), inactives show top-dose activity change, negative = inhibition, hits mostly inhibitors. recombinant Pol eta, fluorescent DNA replication assay. 390,000 tested, 1.2% active; further: potency means the concentration at half of the fitted maximal effect; on the % scale 0 is the no-effect control and ±100 the full control effect
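Pol eta (10 nM) was preincubated with compounds for 15 min at room temperature, after which fluorescent replication substrate (50 nM final) was added to start the reaction. Fluorescence was read kinetically at 0 and 10 min.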
L3MBTL1 inh – L3MBTL1 (human) inhibition; Q9Y468; AlphaScreen L3MBTL1–H3K9me1 peptide binding; Potency, µM (titrated, usually from 57.1 µM), without a hit: top-dose activity, negative = inhibition, hits mostly inhibitors; 230,000 tested, 0.66% active; further: potency means the concentration at half of the fitted maximal effect; on the % scale 0 is the no-effect control and ±100 the full control effect; nearly all actives have a fitted effect of over 60% in size
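AlphaScreen proximity signal between nickel-chelate acceptor and streptavidin donor beads (final 10 ug/mL) reports binding of 50 nM L3MBTL1 to 75 nM biotin-H3 K9me1 peptide; complex incubated with compounds 30 min at room temperature; cefsulodin titration as control.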
POLI cherry-pick – Inhibitors of human DNA polymerase iota, confirmation; shares compounds with Pol kappa inh-1; Pol iota primer extension, TAMRA/BHQ fluorescence; Potency, µM, usual class: inhibitors; 1,500 tested, 77% active; further: potency means the concentration at half of the fitted maximal effect
GALK inh confirm – confirmation of human galactokinase (GALK) inhibitors. purified GALK, Kinase-Glo ATP depletion luminescence. shares compounds with Pol eta inh-1. Potency, µM (top dose mostly 115 µM), for inactives: top-dose activity, negative = inhibition, usual class: inhibitors. 150 tested, 70% active
Redox cycling – counter-screen for GALK inhibitors: redox cycling H2O2 generation; shares compounds with Pol eta inh-1; Phenol red-HRP H2O2 redox cycling, absorbance 600 nm; Potency, µM (titrated, usually from 115 µM), for the others: at the highest dose activity change, negative = H2O2 signal, actives largely listed as inhibitors; 150 tested, 40% active; AID 2035
HEK293 tox – reduces HEK-293 cell viability in GALK counter-screen. shares compounds with Pol eta inh-1. HEK-293 viability, ATP luminescence (CellTiter-Glo), 24/48 h. Potency, µM (titrated, usually from 46.1 µM), for inactives: at the top dose activity change, negative = cytotoxicity, most hits filed as inhibitors. 170 tested, 10% active. AID 2547; further: potency means the concentration at half of the fitted maximal effect; on the % scale 0 is the no-effect control and ±100 the full control effect
Pol kappa inh-2 – Pol kappa (human) inhibition, cherry-pick confirmation; shares compounds with Pol eta inh-1; purified Pol-kappa, fluorescent strand-displacement substrate; Potency, µM, actives largely listed as inhibitors; 920 tested, 76% active; AID 720501; further: potency means the concentration at half of the fitted maximal effect
Pol eta inh-2 – Pol eta (human) inhibition, cherry-pick confirmation; shares compounds with Pol eta inh-1; Pol eta primer extension, TAMRA/BHQ fluorescence, 10 min; Potency, µM, hits mostly inhibitors; 2,600 tested, 64% active; AID 720502; further: potency means the concentration at half of the fitted maximal effect
WRN helicase inh-2 – confirmation of human WRN helicase inhibitors; shares compounds with WRN helicase inh-1; WRN helicase DNA unwinding, fluorescence kinetic; Potency, µM (series often up to 57.1 µM), for the others: at the top dose activity, negative = inhibition, usual class: inhibitors; 610 tested, 63% active; further: potency means the concentration at half of the fitted maximal effect; nearly all actives have a fitted effect of over 65% in size
BLM helicase inh – blocks human BLM helicase in WRN counterscreen. shares compounds with WRN helicase inh-1. Recombinant BLM helicase DNA unwinding, red fluorescence. Potency, µM (top dose mostly 57.1 µM), without a hit: top-dose activity change, negative = inhibition, hits mostly inhibitors. 610 tested, 60% active. AID 720503; further: potency means the concentration at half of the fitted maximal effect; nearly all actives have a fitted effect of over 60% in size
Numbers without * were called inactive; u = inconclusive; x = not tested or not shown; [ ] = another dose, or the depositor's remark. Compounds with a hit are over-represented: about 2.5% of the library has one in this group of screens. The call rests on the fitted dose curve; in most records, active means well fitted curve in the direction sought with a large enough effect; inconclusive means small, poorly fitted or top-dose-only effect, or another doubt; inactive means no such curve, though single readings can be large; an effect the other way counts as inactive or inconclusive.

SMILES	Pol kappa inh-1	POLB inh	WRN helicase inh-1	POLI inh	Pol eta inh-1	L3MBTL1 inh	Pol eta inh-2	others
CN(C)[C@@H]1C(=O)C(C(N)=O)=C(O)[C@]2(O)C(=O)C3=C(O)c4c(O)ccc(Cl)c4[C@](C)(O)[C@H]3C[C@@H]12	-7.5%[12 µM]	x	x	x	x	x	x
Cc1ccc(N2C(=O)NC(=O)/C(=C\c3ccoc3)C2=O)cc1	u	u	u	31.6µM*	50.1µM*	u	47.8*
COc1ccc(N2C(=O)/C(=C/c3ccc(C)o3)C(=O)NC2=S)cc1	-95.6%	35.5µM*	u	25.1µM*	12.6µM*	x	30.1*	Pol kappa inh-2=16.8*
N#CC(C#N)=Cc1ccc(C=C(C#N)C#N)cc1	-36.8%	u	u	u	44.7µM*	-10.1%	u
O=c1[nH]c(O)c(/C=C2/C=CC(c3cc(Cl)ccc3Cl)=N2)c(=O)[nH]1	-5.8%	17.0%	-18.5%	32.2%	17.8µM*	x	u
Cc1ccc(CNC(=O)C(=O)NCC(c2cccnc2)N2CCN(c3ccc(F)cc3)CC2)cc1 (stereo not drawn)	-3.7%	u	x	28.6%	-16.5%	x	x
C#CCOc1ccc(OC)cc1C(c1c(C)[nH][nH]c1=O)c1c(C)[nH][nH]c1=O	-9.6%	7.5%	-5.7%	u	-2.3%	-0.6%	x
O=C(CSc1nnc(NC(=O)C2CC2)s1)NCc1ccccc1Cl	0.1%	-12.8%	7.7%	31.5%	0.1%	x	x
CN(C)CCN=Cc1c(O)n(C2CCCCCC2)c(=O)[nH]c1=O	-2.1%	26.2%	0.2%	-6.3%	-19.8%	8.5%	x
Cc1ccc(OCCn2cccc2/C=C2/C(=O)NC(=O)N(Cc3ccco3)C2=O)cc1	28.2µM*	-14.4%	u	8.91µM*	20µM*	x	67.5*
CC(C)(C)C(=O)O[C@H]1CC[C@@]2(C)C(=CC(=O)C3C2CC[C@]2(C)C(=O)[C@@H](F)CC32)C1 (stereo partly drawn)	-6.8%	x	-17.0%	109.6%	-23.7%	-4.6%	x
C[n+]1c2cc(N)ccc2cc2ccc(N)cc21	22.4µM*	x	17.8µM*	7.94µM*	44.7µM*	x	30.1*	POLI cherry-pick=9.47*;Pol kappa inh-2=7.52*;WRN helicase inh-2=10.8µM*;BLM helicase inh=12.1µM*
Cc1cc(/C=C2\C(=O)NC(=O)N(Cc3ccco3)C2=O)c(C)n1-c1ccc(O)cc1	39.8µM*	11.2µM*	u	u	20µM*	39.8µM*	u
COCOC1CCC2C3CCC4=CC(=O)CCC4=C3C=CC12C (stereo not drawn)	u	x	-6.0%[11.6 µM]	28.2µM*	u	x	u
C[C@H](N)C(=O)NCC(=O)N[C@H]1CSSC[C@@H](C(=O)O)NC(=O)[C@H](CO)NC(=O)[C@H]([C@@H](C)O)NC(=O)[C@H](Cc2ccccc2)NC(=O)[C@H]([C@@H](C)O)NC(=O)[C@H](CCCCN)NC(=O)[C@H](Cc2c[nH]c3ccccc23)NC(=O)[C@H](Cc2ccccc2)NC(=O)[C@H](Cc2ccccc2)NC(=O)[C@H](CC(N)=O)NC(=O)[C@H](CCCCN)NC1=O	5.2%[60.1 µM]	x	x	x	x	x	x
Cn1cc(C(=O)OCC(=O)Nc2ccccc2Cl)c2ccccc21	-16.0%	x	-9.3%	u	-0.1%	12.0%	x
Cc1ccc(N2C(=O)NC(=O)/C(=C\c3cc(C)n(-c4ccc(C(=O)O)cc4)c3C)C2=O)cc1	u	u	-3.7%[11.6 µM]	25.1µM*	35.5µM*	x	u
Cc1ccc(-n2c(C)cc(/C=C3/C(=O)NC(=O)N(Cc4ccco4)C3=O)c2C)cc1	u	u	-12.6%[11.6 µM]	20µM*	50.1µM*	u	u
O=C1NC(=O)N(Cc2ccccc2Cl)C(=O)/C1=C/c1cccs1	-21.0%	7.0%	u	u	u	x	x
C=C[C@H]1CN2CCC1C[C@@H]2C(O)c1ccnc2ccccc12 (stereo partly drawn)	-10.0%[19.4 µM]	x	x	x	x	x	x
O=C1NC(=O)C(=Cc2cccc(OCCOc3ccccc3)c2)C(=O)N1	-13.0%	28.3%	-22.9%	u	-0.8%	x	x
Cc1cccc(OP(=O)(Nc2ccc(F)cc2)Oc2cccc(C)c2)c1	-7.8%	0.5%	-9.4%	63.0%	u	1.1%[11.4 µM]	x
Cc1ccc(S(=O)(=O)Cc2ccc(C(=O)N3CCC4(CC3)OCCO4)o2)cc1	u	10µM*	u	u	12.6µM*	u	u
Clc1ccc(C(c2ccc(Cl)cc2)n2cc[n+](CC(OCc3ccc(Cl)cc3Cl)c3ccc(Cl)cc3Cl)c2)cc1 (stereo not drawn)	-11.7%[60.1 µM]	1.4%[57.1 µM]	u	u	u	5.1%	x	Pol kappa inh-2=67*
O=c1oc2ccccc2c(O)c1C(c1ccc([N+](=O)[O-])cc1)c1c(O)c2ccccc2oc1=O	u	50.1µM*	u	u	20µM*	u	x	GALK inh confirm=26.6µM*;Redox cycling=5.2%;HEK293 tox=-1.7%
O=C(Nc1ccccc1)N1CCC2(CC1)CCN(C(=O)Oc1ccccc1)CC2	-3.0%[60.1 µM]	x	x	x	x	x	x
CC(C)n1cc(C(=O)N(CC(=O)NC(C)(C)C)Cc2ccccc2)cn1	-4.2%	27.9%	3.6%	29.1%	-3.4%	3.8%	x
CCn1nc(-c2ccccc2)nc2c(=O)n(C)c(=O)nc1-2	-8.1%	u	-18.3%	-103.3%	0.794µM*	0.708µM*	x	GALK inh confirm=0.595µM*;Redox cycling=0.668µM*;HEK293 tox=u
